Assay results as given in PubChem BioAssay (EPA / NIEHS).
The source made the active and inactive calls. How the source made its calls: active means hit-call score of the fitted dose curve at least 0.9, where 1 is the maximum; inactive means score below 0.9.

What was measured:
Conditions in all cases: mRNA level, 48 h; actives raise or lower the signal
[1] = read-out: Bcl-2 (BAD) gene, BAD (gene 572); assay: LTEA_HepaRG_BAD: Life Technologies and Expression Analysis (LTEA) Assay for Bcl-2 (BAD) gene using HepaRG (AID 2283469)
Procedure, shortened: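 Differentiated human HepaRG cells in serum-free induction medium were exposed in duplicate for 48 h to eight concentrations (top 100 uM, half-log steps, 0.5% DMSO). BAD mRNA was quantified by qRT-PCR normalised to ACTB, GAPDH and POLR2A, with bidirectional fitting versus DMSO.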

[2] = read-out: Bcl-2 (BAX) gene, BAX (gene 581); assay: LTEA_HepaRG_BAX: Life Technologies and Expression Analysis (LTEA) Assay for Bcl-2 (BAX) gene using HepaRG (AID 2283470)
Procedure, shortened: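 HepaRG (human liver), 48 h exposure, duplicate wells. 8-pt curve, half-log from 100 uM, 0.5% DMSO. BAX transcript by TaqMan qRT-PCR; ACTB/GAPDH/POLR2A normalization; gain or loss vs DMSO baseline.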

[3] = read-out: adenosine kinase (ADK) gene, ADK (gene 132); assay: LTEA_HepaRG_ADK: Life Technologies and Expression Analysis (LTEA) Assay for adenosine kinase (ADK) gene using HepaRG (AID 2283471)
Procedure, shortened: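 Following 48 h exposure of HepaRG cells in 0.5% DMSO (top concentration 100 uM, duplicate wells), ADK mRNA induction or suppression was measured by qRT-PCR, normalised to ACTB/GAPDH/POLR2A, and fitted bidirectionally relative to vehicle.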

[4] = read-out: Alpha-fetoprotein (AFP) gene, AFP (gene 174); assay: LTEA_HepaRG_AFP: Life Technologies and Expression Analysis (LTEA) Assay for Alpha-fetoprotein (AFP) gene using HepaRG (AID 2283472)
Procedure, shortened: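 HepaRG, single lot; 48 h post-plating -> serum-free induction medium; cpd 8-pt, 100 uM top, half-log, 0.5% DMSO, duplicate, 48 h. RNA -> qRT-PCR AFP, norm ACTB/GAPDH/POLR2A. Bidirectional fit vs DMSO.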

BCL2L11 (gene 10018) = assay: LTEA_HepaRG_BCL2L11: Life Technologies and Expression Analysis (LTEA) Assay for Bcl-2 (BCL2L11) gene using HepaRG (AID 2283473)
Procedure, shortened: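 Read-out is BCL2L11 transcript level by qRT-PCR, normalized to three housekeeping genes and fitted bidirectionally against 0.5% DMSO vehicle. HepaRG cells received chemicals for 48 h in serum-free induction medium, 100 uM down in half-log dilutions.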

[5] = read-out: Apolipoprotein A-V (APOA5) gene, APOA5 (gene 116519); assay: LTEA_HepaRG_APOA5: Life Technologies and Expression Analysis (LTEA) Assay for Apolipoprotein A-V (APOA5) gene using HepaRG (AID 2283474)
Procedure, shortened: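 Readout is APOA5 transcript level by qRT-PCR on Fluidigm dynamic arrays, normalized to three housekeeping genes. HepaRG cultures received chemicals for 48 h at up to 100 uM (half-log steps, 0.5% DMSO), with gain or loss scored relative to DMSO.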

[6] = read-out: Apoptosis regulator Bcl-2 (Homo sapiens) (UniProt P10415); assay: LTEA_HepaRG_BCL2: Life Technologies and Expression Analysis (LTEA) Assay for Bcl-2 gene using HepaRG (AID 2283475)
Procedure, shortened: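 HepaRG, plated 48 h then switched to serum-free induction medium; dosed 48 h, 8 conc. (max 100 uM, half-log steps), duplicate, 0.5% DMSO. Lysis in RLT, RNA isolated, TaqMan qRT-PCR for BCL2; ACTB/GAPDH/POLR2A normalisation; bidirectional fit vs DMSO.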

[7] = read-out: Bcl-2 (BID) gene, BID (gene 637); assay: LTEA_HepaRG_BID: Life Technologies and Expression Analysis (LTEA) Assay for Bcl-2 (BID) gene using HepaRG (AID 2283476)
Procedure, shortened: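 Transcript levels of BID, measured by qRT-PCR and normalized to three housekeeping genes, were fitted bidirectionally against DMSO controls. Cells were HepaRG, dosed 48 h at up to 100 uM.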

Caspase-3 (Homo sapiens) = Caspase-3 (Homo sapiens) (UniProt P42574); assay: LTEA_HepaRG_CASP3: Life Technologies and Expression Analysis (LTEA) Assay for cysteine-aspartic acid protease (CASP3) using HepaRG (AID 2283477)
Chain of Caspase-3 (Homo sapiens) (P42574 whole entry, looked up): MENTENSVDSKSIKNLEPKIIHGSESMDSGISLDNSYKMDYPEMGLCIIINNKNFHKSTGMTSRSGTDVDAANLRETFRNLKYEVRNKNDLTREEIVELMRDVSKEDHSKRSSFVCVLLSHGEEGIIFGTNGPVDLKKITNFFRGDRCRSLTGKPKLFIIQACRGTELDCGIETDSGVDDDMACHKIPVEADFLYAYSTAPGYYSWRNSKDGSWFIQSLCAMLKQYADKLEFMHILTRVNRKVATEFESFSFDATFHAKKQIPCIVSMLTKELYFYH
Procedure, shortened: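 Read-out is CASP3 mRNA level by TaqMan qRT-PCR in human HepaRG cells after 48 h chemical exposure. Eight half-log concentrations topping at 100 uM were tested in 0.5% DMSO; gain or loss was fitted relative to DMSO.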

[8] = read-out: Cytochrome P450 (CYP24A1), CYP24A1 (gene 1591); assay: LTEA_HepaRG_CYP24A1: Life Technologies and Expression Analysis (LTEA) Assay for Cytochrome P450 (CYP24A1) using HepaRG (AID 2283478)
Procedure, shortened: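 HepaRG, 48 h chemical exposure, 8-pt half-log CRC from 100 uM, 0.5% DMSO vehicle, duplicates. Endpoint: CYP24A1 mRNA by Fluidigm TaqMan qRT-PCR, normalized ACTB/GAPDH/POLR2A; gain/loss fit vs DMSO.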

Measured: AC50

Chain of Apoptosis regulator Bcl-2 (Homo sapiens) (P10415 whole entry, looked up): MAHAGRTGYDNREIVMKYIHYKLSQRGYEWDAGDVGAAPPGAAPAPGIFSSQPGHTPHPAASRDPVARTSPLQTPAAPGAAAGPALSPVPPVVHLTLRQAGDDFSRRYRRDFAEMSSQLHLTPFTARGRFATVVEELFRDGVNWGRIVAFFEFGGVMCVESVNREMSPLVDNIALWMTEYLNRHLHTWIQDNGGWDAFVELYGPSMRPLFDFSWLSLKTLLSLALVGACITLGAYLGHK

O=c1c(O)c(-c2ccc(O)c(O)c2)oc2cc(O)cc(O)c12
active: [4] 79 µM
inactive: all other assays above

CC(C)c1ccc(C(=O)N=C(N)N)cc1S(C)(=O)=O
inactive: [8]
active: [1] 0.407 µM | [2] 7.39 µM | [3] 0.418 µM | [4] 0.35 µM | BCL2L11 (gene 10018) 0.397 µM | [5] 0.302 µM | [6] 0.558 µM | [7] 0.367 µM | Caspase-3 (Homo sapiens) 0.383 µM

Cc1nc(-c2ccc3c(c2)CCN(CCC2CCC(NC(=O)/C=C/c4ccc(F)cc4)CC2)CC3)no1 (centres undefined)
inactive: all assays above

CCCCOC(=O)CCCCCCCCC(=O)OCCCC
inactive: all assays above

CC(=O)Oc1ccccc1C(=O)O
inactive: all assays above

CCCCN(CCCC)CCCC
inactive: all assays above

CCCc1cc(=O)[nH]c(=S)[nH]1
inactive: all assays above

Oc1ccc2c(c1)OC[C@@H](N1CCC(O)(c3ccc(F)cc3)CC1)[C@H]2O
inactive: all assays above

CCOc1ccc2c(c1)C(C)=CC(C)(C)N2
active: [4] 50 µM | BCL2L11 (gene 10018) 9.92 µM
inactive: all other assays above

Cc1ccccc1Cl
inactive: all assays above

COc1ccc(S(=O)(=O)N2C(=O)[C@@](c3ccccc3OC)(N3C[C@H](O)C[C@H]3C(=O)N(C)C)c3cc(Cl)ccc32)c(OC)c1
active: [2] 19 µM | [3] 12.1 µM | [4] 29.4 µM | BCL2L11 (gene 10018) 63.4 µM | [5] 38.5 µM | [6] 50 µM | Caspase-3 (Homo sapiens) 12.2 µM
inactive: [1] | [7] | [8]

CC1(C)NC(=O)NC1=O
inactive: all assays above

NCCO
inactive: all assays above

CC(=O)C(C)=CC1C(C)=CCCC1(C)C (centres undefined)
inactive: all assays above

COC(=O)c1ccc(O)cc1
inactive: all assays above

CCOC(=O)C(C)(C)Oc1ccc(Cl)cc1
inactive: all assays above

CCOC(=O)CCC(=O)OCC
active: [3] 79.3 µM
inactive: all other assays above

O=C(N[C@@H](Cc1ccccc1)[C@@H](O)C(=O)N1C[C@@H](O)[C@@H](O)C1)c1cc2cc(Cl)ccc2[nH]1
inactive: all assays above

Nc1ccc2c(c1)C(=O)c1ccccc1C2=O
active: [2] 15 µM | [4] 22.8 µM | [5] 5.42 µM
inactive: all other assays above

CC(C)(C)c1cc(O)c(C(C)(C)C)cc1O
active: [3] 76.7 µM | [4] 77.7 µM | [7] 84.3 µM | Caspase-3 (Homo sapiens) 79.4 µM
not listed: [8]
inactive: all other assays above

CC(CO)OC(C)CO (centres undefined) (tested in a mixture with another compound)
inactive: all assays above

C=CCOC(=O)c1ccccc1C(=O)OCC=C
inactive: all assays above

CN1CCN(Cc2cc(-c3ccc4[nH]c(=O)oc4c3)co2)[C@@H](c2ccc(F)cc2)C1
active: [4] 90.1 µM
inactive: all other assays above

COc1cc(-c2nc(NC(=O)c3cc4cc(C)cc(C)c4n3CC(=O)O)sc2CCC2CCCCC2)c(OC)cc1Cl
active: [3] 15.6 µM | [4] 6.7 µM | BCL2L11 (gene 10018) 60.6 µM | [6] 20.1 µM | [7] 5.4 µM | Caspase-3 (Homo sapiens) 11 µM
inactive: [1] | [2] | [5] | [8]

COCCOC[C@H](CC1(C(=O)NC2CCC(C(=O)O)CC2)CCCC1)C(=O)Oc1ccc2c(c1)CCC2 (some centres undefined)
inactive: all assays above

COc1ccc2c(c1)c(CC(=O)O)c(C)n2C(=O)c1ccc(Cl)cc1
inactive: all assays above

CCCCCCCCCCO
inactive: all assays above

CCc1c(C(=O)NN2CCCCC2)nn(-c2ccc(Cl)cc2Cl)c1-c1ccc(Br)cc1
inactive: [1] | [3] | [7] | [8]
active: [2] 27.3 µM | [4] 25.1 µM | BCL2L11 (gene 10018) 7.59 µM | [5] 42 µM | [6] 20 µM | Caspase-3 (Homo sapiens) 50 µM

CNC(=O)[C@H]1O[C@@H](n2cnc3c(NCc4cc(Cl)ccc4OCc4cc(C)no4)ncnc32)[C@H](O)[C@@H]1N
inactive: all assays above

O=C(OCCCCCOC(=O)c1ccccc1)c1ccccc1
active: [1] 1.95 µM | [2] 1.78 µM | [3] 1.57 µM | [4] 0.77 µM | BCL2L11 (gene 10018) 2.45 µM | [5] 3.02 µM | [6] 1.67 µM | [7] 2.7 µM | Caspase-3 (Homo sapiens) 0.627 µM
inactive: [8]

Oc1ccc2ccccc2c1N=Nc1ccccc1
active: [4] 27.9 µM | BCL2L11 (gene 10018) 15.1 µM | [6] 31.5 µM
inactive: all other assays above

Cc1ccc(N(C)C)cc1
inactive: all assays above

Clc1cc(Cl)c(Cl)cc1Cl
inactive: all assays above

COc1cc(C=O)ccc1O
not listed: [2]
inactive: all other assays above

Cc1ccc2ncccc2c1
not listed: [2]
inactive: all other assays above

CCCCCCCC=O
inactive: all assays above

O=C(O)CCCCC(=O)O
inactive: all assays above

Cc1oc(-c2ccccc2)nc1CCOc1cccc2c1ccn2CCC(=O)O
active: [2] 50 µM | [4] 80.8 µM | BCL2L11 (gene 10018) 14.1 µM | [5] 80.7 µM | [6] 86.3 µM
inactive: [1] | [3] | [7] | Caspase-3 (Homo sapiens) | [8]

Cc1cc(NC(=O)C(=O)O)cc(C)c1Oc1ccc(O)c2c1CCC2
active: [4] 9.92 µM
not listed: [2]
inactive: all other assays above

C[C@]12C=CC(=O)C=C1CC[C@@H]1[C@@H]2C(=O)C[C@@]2(C)[C@H]1CC[C@]2(O)C(=O)CO
not listed: [2] | [8]
inactive: all other assays above

O=C(O)Cc1ccccc1Nc1c(Cl)cccc1Cl
active: [4] 19.7 µM
inactive: all other assays above

CCNc1cccc(C)c1
inactive: all assays above
